Screening results from PubChem.
The full list was thinned out, with hits kept by preference.
nsP2pro inh = blocks chikungunya virus nsP2 protease peptide cleavage | actives 1.1% (n = 31,000) | FRET peptide cleavage, nsP2pro, fluorescence 1 h | Potency, µM (highest dose often 24.9 µM), actives largely listed as inhibitors | AID 1964107 | Q8JUX6; also: nearly all actives have a fitted effect of over 60% in size
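Purified recombinant nsP2pro (150 nM final) in 10 mM Tris-HCl pH 8.0 with 0.01% Tween 20 was preincubated 15 min at room temperature with compound (7 concentrations, up to 25 uM). FRET peptide 2 substrate (2.5 uM final) was then added; fluorescence was read after 1 h.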
nsP2 cell sec = inhibits CHIKV nsP2 protease in cells; shares compounds with nsP2pro inh; cell-based CHIKV nsP2 protease reporter assay; Potency, µM (series often up to 51.1 µM), actives largely listed as inhibitors; actives 10% (n = 450); also: nearly all actives have a fitted effect of over 70% in size
Target sequence (Q8JUX6 220-798 limits assumed): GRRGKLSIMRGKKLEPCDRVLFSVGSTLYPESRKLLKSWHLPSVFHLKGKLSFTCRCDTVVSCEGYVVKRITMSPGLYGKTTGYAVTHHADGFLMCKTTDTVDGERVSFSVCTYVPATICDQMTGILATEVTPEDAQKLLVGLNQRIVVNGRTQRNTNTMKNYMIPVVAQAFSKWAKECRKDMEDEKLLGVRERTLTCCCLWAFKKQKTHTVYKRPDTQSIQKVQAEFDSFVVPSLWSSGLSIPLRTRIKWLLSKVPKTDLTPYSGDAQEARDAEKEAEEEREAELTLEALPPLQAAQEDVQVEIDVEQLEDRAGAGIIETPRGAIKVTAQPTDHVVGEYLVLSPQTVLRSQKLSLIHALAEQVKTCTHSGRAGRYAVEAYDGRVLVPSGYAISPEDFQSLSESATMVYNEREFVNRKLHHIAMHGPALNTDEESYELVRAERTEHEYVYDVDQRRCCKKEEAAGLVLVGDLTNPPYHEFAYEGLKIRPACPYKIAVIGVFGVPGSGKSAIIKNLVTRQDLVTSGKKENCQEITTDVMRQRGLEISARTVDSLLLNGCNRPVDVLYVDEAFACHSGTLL
NSP2 full ctr = selectivity test for CHIKV nsP2 protease inhibitors: full-length NSP2 | actives 39% (n = 410) | Full-length CHIKV NSP2 protease enzymatic counterscreen | AID 1964101 | Potency, µM (doses to about 50.7 µM), most hits filed as inhibitors | shares compounds with nsP2pro inh; also: nearly all actives have a fitted effect of over 65% in size
Furin counter = selectivity counter-screen for CHIKV nsP2 protease inhibitors: human furin; AID 1964102; Recombinant human furin enzymatic counterscreen, fluorogenic substrate; actives 6% (n = 410); Potency, µM (doses to about 50.6 µM), most hits filed as inhibitors; shares compounds with nsP2pro inh
nsP2 NS23 pep = selectivity test for CHIKV nsP2 protease inhibitors: endogenous NS2/3 peptide; shares compounds with nsP2pro inh; Purified CHIKV nsP2 protease, endogenous NS2/3 peptide cleavage; Potency, µM (series often up to 51 µM), usual class: inhibitors; actives 34% (n = 410); also: nearly all actives have a fitted effect of over 55% in size
Papain cs = inhibits papain in a CHIKV nsP2 protease selectivity counterscreen; AID 1964104; Potency, µM (doses to about 51 µM), usual class: inhibitors; actives 5% (n = 410); purified papain protease activity, enzymatic inhibition; shares compounds with nsP2pro inh
nsP2pro conf qHTS = CHIKV nsP2 protease inhibition, confirmatory qHTS; shares compounds with nsP2pro inh; CHIKV nsP2 protease enzymatic activity, qHTS; Potency, µM (highest dose often 25.5 µM), usual class: inhibitors; actives 43% (n = 410); also: nearly all actives have a fitted effect of over 75% in size
HCV NS3 counter = inhibits HCV NS3/4A protease in an nsP2pro selectivity counterscreen; shares compounds with nsP2pro inh; actives 20% (n = 410); HCV NS3/4A protease biochemical counterscreen; Potency, µM (top dose mostly 50.9 µM), actives largely listed as inhibitors; AID 1964106; also: nearly all actives have a fitted effect of over 55% in size
Numbers stand for hits; [ ] = remark or other dose. Calls follow the shape of the full dose curve.

Results for CCCCNC(=O)CN1CCN(c2ccc(NC(=O)c3ccc(OC)cc3)cc2C(=O)O)CC1 ?
nsP2pro inh: 4.47µM; nsP2 cell sec: inconclusive; NSP2 full ctr: 4.11µM; Furin counter: inconclusive; nsP2 NS23 pep: 7.3µM; Papain cs: inactive; nsP2pro conf qHTS: 6.34µM; HCV NS3 counter: 1.83µM

What do the screens show for `O=C1CO[C@H]2CCN(Cc3ccccn3)CC[C@@H]2N1c1ccccc1`?
nsP2pro inh: inactive

What do the screens show for `Oc1cccc(-c2c3nc(c(-c4cccc(O)c4)c4ccc([nH]4)c(-c4cccc(O)c4)c4nc(c(-c5cccc(O)c5)c5ccc2[nH]5)CC4)C=C3)c1`?
nsP2pro inh: inconclusive; nsP2 cell sec: inactive; NSP2 full ctr: 18.3µM; Furin counter: inactive; nsP2 NS23 pep: 18.3µM; Papain cs: inconclusive; nsP2pro conf qHTS: 14.2µM; HCV NS3 counter: inactive

What do the screens show for `O=C1c2ccccc2NC(c2ccc(Br)o2)N1O` (centres undefined)?
nsP2pro inh: inactive

How did O=C1Nc2ccccc2CC12CCCN2C1COC1 (centres undefined) do in these assays?
nsP2pro inh: inactive

Results for COc1cccc(CNc2ccc(S(=O)(=O)Nc3cccc(-c4ccccc4)c3)cc2)c1O ?
nsP2pro inh: inactive

Results for COc1ccc(C2c3c(nc(C)[nH]c3=O)Oc3ccc4ccccc4c32)cc1OC (centres undefined) ?
nsP2pro inh: inactive

What do the screens show for `CN1N=C2CCN(C(=O)[C@H](COCc3ccccc3)NC(=O)C(C)(C)N)C[C@]2(Cc2ccccc2)C1=O`?
nsP2pro inh: inactive

What do the screens show for `O=c1oc2c3c(ccc2c2ccccc12)OCN(Cc1ccccc1Cl)C3`?
nsP2pro inh: 1.1µM; nsP2 cell sec: inactive; NSP2 full ctr: inactive; Furin counter: inactive; nsP2 NS23 pep: 12µM; Papain cs: inactive; nsP2pro conf qHTS: 4µM; HCV NS3 counter: inactive

Results for COc1ccc(NC(=O)CCN2CCN(c3cccc(Cl)c3)CC2)cc1 ?
nsP2pro inh: inactive

What do the screens show for `O=C1c2ccccc2NC(c2ccc(-c3cccs3)o2)N1O` (centres undefined)?
nsP2pro inh: 5.6µM; nsP2 cell sec: inactive; NSP2 full ctr: inactive; Furin counter: inactive; nsP2 NS23 pep: inactive; Papain cs: inactive; nsP2pro conf qHTS: inactive; HCV NS3 counter: inactive

How did C[C@@H](N)C(=O)N[C@@H](CO)C(=O)N[C@H](C(=O)N[C@H](C(=O)N[C@H](C(=O)N[C@@H](CC(N)=O)C(=O)N[C@@H](Cc1ccc(O)cc1)C(=O)N[C@H](C(N)=O)[C@@H](C)O)[C@@H](C)O)[C@@H](C)O)[C@@H](C)O do in these assays?
nsP2pro inh: inactive

Results for COc1ccccc1OCC(=O)NCc1nc(-c2ccc(Cl)cc2)no1 ?
nsP2pro inh: inactive

What do the screens show for `CC(CO[C@@H]1O[C@H](COC(=O)/C=C/c2ccc(O)c(O)c2)[C@@H](O)[C@H](O)[C@H]1O)C1(O)COC(=O)C1` (some centres undefined)?
nsP2pro inh: inconclusive; nsP2 cell sec: inactive; NSP2 full ctr: inactive; Furin counter: inactive; nsP2 NS23 pep: inactive; Papain cs: inactive; nsP2pro conf qHTS: inactive; HCV NS3 counter: inactive

What do the screens show for `COc1ccccc1CN(C)C1CCc2ccccc21` (centres undefined)?
nsP2pro inh: inactive

Results for CCN1CCN(C(=O)N[C@@H](C(=O)N[C@]2(OC)C(=O)N3C(C(=O)O)=C(CSc4nnnn4C)CS[C@@H]32)[C@H](C)O)C(=O)C1=O ?
nsP2pro inh: inactive

How did COc1ccc(C2Nc3cccc(OC)c3C(=O)N2Cc2ccco2)cc1COc1c(C)cc(NC(C)=O)cc1C (centres undefined) do in these assays?
nsP2pro inh: inactive

How did Cc1ccc(-c2ccc(C)cn2)nc1 do in these assays?
nsP2pro inh: inactive

How did COC1CN(c2cccc(F)c2)C12CCN(C(=O)NCC(C)C)CC2 (centres undefined) do in these assays?
nsP2pro inh: inactive

How did CN(Cc1ccccc1)C(=O)CC1CCN(C(=O)Cc2ccccc2)C1 (centres undefined) do in these assays?
nsP2pro inh: inactive

How did Fc1cnc(-c2ccccc2C(F)F)nc1NCc1ccc(-c2cccnc2)cc1 do in these assays?
nsP2pro inh: inactive

How did C=C1CCC2[C@](C)(CCC[C@@]2(C)C=O)[C@H]1CC/C(C)=C/CO (some centres undefined) do in these assays?
nsP2pro inh: inactive

Results for Cn1nnnc1Sc1ncnc2scc(-c3cccc(Br)c3)c12 ?
nsP2pro inh: inactive

What do the screens show for `C[C@H](c1ccccc1)N1C(=O)[C@@H]2CN(C(=O)CC(C)(C)C)CCN2C1=O`?
nsP2pro inh: inactive

How did O=C(NC[C@H]1O[C@@H](CO)[C@@H](O)[C@H]1N1CCOCC1)c1cccc(F)c1 do in these assays?
nsP2pro inh: inactive

Results for C=C1C(=O)O[C@H]2C1[C@H](OC(=O)/C(=C/CO)COC(=O)/C(C)=C/CO)CC(=C)[C@@H]1CC(=O)[C@@H](C)[C@@H]12 (some centres undefined) ?
nsP2pro inh: 1.2µM; nsP2 cell sec: inconclusive; NSP2 full ctr: 1.8µM; Furin counter: inactive; nsP2 NS23 pep: 3.6µM; Papain cs: inactive; nsP2pro conf qHTS: 0.87µM; HCV NS3 counter: inconclusive

What do the screens show for `COC(=O)c1c(NC(=O)CCCOc2ccc(C)cc2)sc2c1C(C(=O)OC)CC2` (centres undefined)?
nsP2pro inh: 2.13µM; nsP2 cell sec: 18.3µM; NSP2 full ctr: inconclusive; Furin counter: inactive; nsP2 NS23 pep: 11.6µM; Papain cs: inactive; nsP2pro conf qHTS: 7.11µM; HCV NS3 counter: inactive

How did C=C1C(=O)O[C@@H]2C3C(=C(C)[C@@H](O)[C@@H](OC(=O)/C(=C/C)COC(C)=O)[C@@H]12)C(=O)[C@H]1O[C@@]31C (some centres undefined) do in these assays?
nsP2pro inh: 2.2µM; nsP2 cell sec: inconclusive; NSP2 full ctr: 7.1µM; Furin counter: inactive; nsP2 NS23 pep: 3.2µM; Papain cs: inactive; nsP2pro conf qHTS: 2.2µM; HCV NS3 counter: inactive

Results for COc1ccc(-c2ccc3nc(-c4cccc(F)c4)oc3c2)c(OC)c1OC ?
nsP2pro inh: inconclusive; nsP2 cell sec: inconclusive

Results for CC(C)C[C@H](NC(=O)CNC(=O)OCc1ccccc1)C(=O)N[C@@H](Cc1ccccc1)C(=O)CCl ?
nsP2pro inh: inactive

What do the screens show for `O=C(C1CCCN1[S+](=O)([O-])c1cccc(C(F)(F)F)c1)N1CCC(N2CCCC2=O)CC1` (centres undefined)?
nsP2pro inh: inactive

How did Cc1cc(N[S+](=O)([O-])c2ccc3c(c2)CCC(=O)N3C)ccc1F do in these assays?
nsP2pro inh: inactive

Results for CCOC(=O)c1cnc2ccc(OCC)cc2c1N1CCN(c2ccccc2F)CC1 ?
nsP2pro inh: inactive

Results for COc1ccc(Cc2nc3nccc(-c4cc5ccccc5o4)n3n2)cc1 ?
nsP2pro inh: inactive

Results for Cc1ccsc1C(=O)N1CC(Oc2ccccc2-c2nc(-c3cnccn3)no2)C1 ?
nsP2pro inh: inactive

How did COc1cccc(CNc2ccc(S(=O)(=O)Nc3cnc4ccccc4c3)cc2)c1O do in these assays?
nsP2pro inh: inactive
